Sampled rows, rich in hits. Any-hit rate of the full collection: about 1.5%.
Bcl-xL primary: inhibitors of human Bcl-xL; Q07817; GST-Bcl-xL / FITC-Bim BH3 peptide fluorescence polarization; inhibition, % at 10.9 µM; actives 0.7% (n = 320,000); AID 2129;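 active = inhibition above the mean of all tested compounds plus 3 SD, cutoff set per campaign, cut at about 30% in these data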;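 note: inhibitors lower millipolarization by displacing the labeled peptide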
Target sequence (Q07817 whole entry, looked up): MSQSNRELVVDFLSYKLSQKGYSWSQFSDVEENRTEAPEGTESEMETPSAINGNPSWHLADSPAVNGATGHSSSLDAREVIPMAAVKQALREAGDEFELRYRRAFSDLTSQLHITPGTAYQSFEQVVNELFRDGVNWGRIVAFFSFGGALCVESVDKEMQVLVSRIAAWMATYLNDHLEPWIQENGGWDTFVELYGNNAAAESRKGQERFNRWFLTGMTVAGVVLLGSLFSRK
MEX-5 binding: C. elegans MEX-5 TCR-2 RNA binding activity; AID 1832; actives 0.38% (n = 300,000); activity score (negative = inhibition of binding), % at 10 µM; MEX-5/FITC-TCR2 RNA binding, fluorescence polarization; hits give low values; Q9XUB2;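 active = inhibition past about -25% in most replicates, and total fluorescence under double the plate's negative control median, limit read from the data; inconclusive = replicates evenly split on the limit, or fluorescence at least double controls; inactive = too little inhibition in most replicates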
Target sequence (Q9XUB2 whole entry, looked up): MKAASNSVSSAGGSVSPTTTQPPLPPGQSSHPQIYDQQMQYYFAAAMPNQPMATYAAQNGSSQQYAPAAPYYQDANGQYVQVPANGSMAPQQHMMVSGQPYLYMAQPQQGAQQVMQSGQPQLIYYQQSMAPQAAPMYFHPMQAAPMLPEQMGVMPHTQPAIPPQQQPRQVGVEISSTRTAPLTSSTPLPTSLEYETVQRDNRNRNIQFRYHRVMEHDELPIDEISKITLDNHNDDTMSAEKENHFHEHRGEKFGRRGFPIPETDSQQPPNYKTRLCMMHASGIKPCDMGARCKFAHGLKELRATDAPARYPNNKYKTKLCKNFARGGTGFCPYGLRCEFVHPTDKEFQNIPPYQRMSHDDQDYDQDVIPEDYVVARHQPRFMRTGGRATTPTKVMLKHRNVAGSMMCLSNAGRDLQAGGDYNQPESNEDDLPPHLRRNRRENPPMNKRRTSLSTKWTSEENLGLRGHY
E coli Lon inh: inhibitors of E. coli Lon protease; P0A9M0; purified E. coli Lon protease, fluorescence polarization; inhibition, % at 7.94 µM; actives 0.42% (n = 360,000); in the data active = inhibition above about 13%, passing the limit was not always enough
GLD-1 RNA inh: GLD-1-TGE RNA interaction inhibition (C. elegans); Q17339; purified GLD-1 + fluorescein TGE RNA, fluorescence polarization; inhibition, % at 5.96 µM; actives 0.44% (n = 320,000); AID 2280;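 active = percent inhibition above a per-plate cutoff, the plate mean of test compounds plus 3 SD, cut at about 30% in these data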
MCL1-BIM inh: MCL1-BIM-BH3 interaction inhibition (human); Q07820; GST-MCL1 / FITC-Bim-BH3 fluorescence polarization; inhibition, % at 10.9 µM; actives 0.68% (n = 320,000);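 active = inhibition above the mean inhibition of all tested compounds plus 3 SD, set per campaign, cut at about 40% in these data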;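 note: higher means more loss of mP so more displacement of Bim peptide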
EBV gp42 inh: blocks Epstein-Barr virus glycoprotein 42 binding; Q1HVG2; Fluorescence polarization binding assay, mP read-out; inhibition, % (tested at 21.74 µM); actives 0.42% (n = 220,000); in the data active = inhibition above about 50%
Of the large screens only hits and unclear results are named; the others gave an inactive call.

CC(=O)c1cc(NC(=O)c2ccc(Cl)cc2)c(=O)oc1/C=C/N(C)C	MEX-5 binding -26
O=C(CSc1n[nH]c(=O)[nH]c1=O)Nc1ccc2c(c1)C(=O)c1ccccc1C2=O	Bcl-xL primary 34, MCL1-BIM inh 40, EBV gp42 inh 64
CCCCC1Cc2[nH]c(=S)[nH]c(=O)c2C(C(C)C)O1 (configuration not stated)	none (no result: Bcl-xL primary, MEX-5 binding, GLD-1 RNA inh, MCL1-BIM inh, EBV gp42 inh)
COc1ccc(NC(=O)CN2C(=O)/C(=C3\SC(=S)N(C4CCS(=O)(=O)C4)C3=O)c3ccccc32)cc1 (configuration not stated)	EBV gp42 inh 61
CSCC(C)N1CCC(N2CCC(C(=O)NCc3ccccn3)CC2)CC1 (configuration not stated)	Bcl-xL primary 33, MEX-5 binding inconclusive, MCL1-BIM inh 40 (no result: EBV gp42 inh)
CCOC(=O)CSc1nnc(-c2cc(OC)c(OC)c(OC)c2)o1	none
COc1cc2c(cc1NC(=O)CN1C(=O)NC3(CCc4ccccc43)C1=O)oc1ccccc12 (configuration not stated)	EBV gp42 inh 61.7
COC(=O)c1ccccc1NC(=O)Nc1ncccc1C	EBV gp42 inh 64
Oc1ccc(/C=N/Nc2ncnc3nc[nH]c23)cc1	MEX-5 binding -29.0
O=c1oc2ccc3ccccc3c2cc1-c1nc2ccccc2o1	MEX-5 binding -76.4 (no result: EBV gp42 inh)
CN(Cc1ccccc1)C(=O)c1ncn2c1C(=O)N(C)CC2	none (no result: Bcl-xL primary, MEX-5 binding, GLD-1 RNA inh, MCL1-BIM inh, EBV gp42 inh)
Cc1cccc(C(=O)NNC2=CC(=O)CC(C)(C)C2)c1O	none
CCC1C2CN(C(C)=O)CC=C2C(C#N)=C(N)C1(C#N)C#N (configuration not stated)	none
Cc1ccccc1CNC(=O)C(=O)NCCC1CCCCN1S(=O)(=O)c1ccccc1 (configuration not stated)	none (no result: EBV gp42 inh)
COc1ccccc1CN(C(=O)CCl)C(C(=O)NC1CCCCC1)c1ccncc1 (configuration not stated)	Bcl-xL primary 30.5, E coli Lon inh 24.7 (no result: MEX-5 binding)
CC(=O)c1ccc2cccc3c2c1N=CN3C	Bcl-xL primary 33.3
Cc1cnc(NC(=O)c2c(Cl)cnn2C)s1	none (no result: EBV gp42 inh)
COc1cc(C(CCN2CCCC2)c2c(OC)cc(OC)c3c(-c4ccccc4)cc(=O)oc23)cc(OC)c1OC (configuration not stated)	MEX-5 binding -48
O=C(Nc1ccc(Cl)cc1)Nc1cccc2nsnc12	Bcl-xL primary 47.7
CCOC(=O)C1=C(COC(=O)c2c(OC)cccc2OC)NC(=O)NC1C (configuration not stated)	none (no result: EBV gp42 inh)
CC(C)CCC(=O)N1CCC(N2CCC(C(=O)NCc3ccccn3)CC2)CC1	none (no result: EBV gp42 inh)
C[n+]1cccc2ccc3c(c21)OC(N)=C(C#N)C3c1ccccc1 (configuration not stated)	none
CCCCCCOC(=O)C(C#N)c1nc2ccccc2nc1N1CCOCC1 (configuration not stated)	EBV gp42 inh 99
COC(=O)CC1=C(C(=O)OC)C(c2cccc(OCC(N)=O)c2)C(C#N)=C(N)O1 (configuration not stated)	Bcl-xL primary 32.0
CSc1sccc1/C=C(/C#N)C(=O)c1ccco1	MEX-5 binding -27 (no result: EBV gp42 inh)
CN1/C(=C/C=C(/C#N)C(N)=O)C(C)(C)c2ccccc21	none
Cc1ccc2occ(CN3CCN(c4ccccc4)CC3)c(=O)c2c1	Bcl-xL primary 36
Cc1cc(-c2ccc(N3CCOCC3)cc2)nc2ccccc12	EBV gp42 inh 56.3
O=C(O)CCCCCN1C(=O)C(O)=C(C(=O)/C=C/c2ccccc2)C1c1ccccc1[N+](=O)[O-] (configuration not stated)	MEX-5 binding -40.0
CCCCOC(=O)C(C#N)c1nc2ccccc2nc1N1CCOCC1 (configuration not stated)	none
Nc1nc(-c2ccccc2)[nH]c(=O)c1N	MEX-5 binding -26
Cc1nc2sc(-c3ccccc3)cc2c(=O)n1-n1cccc1	none
CN(C)S(=O)(=O)c1ccc(NC(=O)CSc2nnc(-c3ccco3)o2)cc1	none (no result: Bcl-xL primary, MEX-5 binding, MCL1-BIM inh, EBV gp42 inh)
COC(=O)CCC(=O)OC1(C)C(=O)C2=CN(C3CC3)C(c3ccc(OC)cc3)=CC2=C(Br)C1=O (configuration not stated)	none (no result: EBV gp42 inh)
COc1ccc(/C=N/N(C)C2=NS(=O)(=O)c3ccccc32)cc1	none (no result: EBV gp42 inh)
O=S(=O)(NCc1nnc2ccccn12)c1ccc(Cl)cc1	none (no result: MEX-5 binding, EBV gp42 inh)
COC(=O)CCC(=O)OC1(C)C(=O)C2=CN(CCCOC(C)C)C(c3ccc(OC)cc3)=CC2=C(Br)C1=O (configuration not stated)	Bcl-xL primary 42, MEX-5 binding inconclusive, MCL1-BIM inh 45
CC(=O)Oc1ccc(N2C(=O)c3cccc4c([N+](=O)[O-])ccc(c34)C2=O)cc1	none (no result: EBV gp42 inh)
O=C(Nc1ccc2nc3ccccc3nc2c1)c1ccccc1	Bcl-xL primary 31, EBV gp42 inh 73
CCN(CC)CCN1C(=O)C(=O)/C(=C(/O)c2ccc(S(=O)(=O)N3CCOCC3)cc2)C1c1ccc(Cl)cc1 (configuration not stated)	none (no result: EBV gp42 inh)
Cc1ccc(-c2cc(-c3ccc(C)o3)nc(N)c2C#N)cc1	Bcl-xL primary 32, GLD-1 RNA inh 39, MCL1-BIM inh 45
Cc1cc(C)n(Cc2ccc(C(=O)N/N=C/c3ccc(-c4ccc([N+](=O)[O-])cc4)o3)o2)n1	Bcl-xL primary 50, MCL1-BIM inh 43 (no result: EBV gp42 inh)
COc1ccc(C(=O)c2sc3nc(-c4ccccc4)ccc3c2N)cc1	Bcl-xL primary 52, MCL1-BIM inh 40
CCOC(=O)Cn1cnc2sc(C(=O)OC)c(C)c2c1=O	none
COc1cc(C(CCN2CCOCC2)c2c(OC)cc(OC)c3c(-c4ccccc4)cc(=O)oc23)cc(OC)c1OC (configuration not stated)	none (no result: Bcl-xL primary, MEX-5 binding, GLD-1 RNA inh, MCL1-BIM inh, EBV gp42 inh)
Cc1ccc(NC(=O)CCS(=O)(=O)c2cc3c(cc2Cl)NC(=O)CO3)cc1	MEX-5 binding -26.5 (no result: EBV gp42 inh)
CCN1/C(=C2\SC(=S)N(Cc3ccccc3)C2=O)Sc2ccccc21	MEX-5 binding -26, EBV gp42 inh 53
CC(C)OC(=O)c1sc2nc(-c3ccccc3)ccc2c1N	none
O=C(O)CSc1cc(C(=O)c2ccccc2O)cn2c(=O)c3c4c(sc3nc12)CCCC4	EBV gp42 inh 69.0 (no result: Bcl-xL primary, GLD-1 RNA inh, MCL1-BIM inh)
COC(=O)CCC(=O)OC1(C)C(=O)C=C2C=C(C3CC3)N(Cc3ccc4c(c3)OCO4)C=C2C1=O (configuration not stated)	none
COc1ccc(-c2noc(CCC(=O)N3CCN(c4ccc(Cl)cc4)CC3)n2)cc1	none (no result: Bcl-xL primary, MEX-5 binding, GLD-1 RNA inh, MCL1-BIM inh, EBV gp42 inh)
COc1ccc(-c2coc3cc4oc(=O)cc(-c5ccccc5)c4cc23)cc1F	Bcl-xL primary 37.3 (no result: MEX-5 binding)
CC(C)(C)c1ccc(Cn2nnc3c(=O)[nH]c(C4CCCN(C(=O)c5cccs5)C4)nc32)cc1 (configuration not stated)	none (no result: EBV gp42 inh)
CCCC(C)C(=O)Nc1ncc(S(=O)(=O)c2ccc([N+](=O)[O-])cc2)s1 (configuration not stated)	none (no result: EBV gp42 inh)
COc1cc(NC(=O)NNC(=O)c2cc3occc3n2C)cc(OC)c1OC	none (no result: EBV gp42 inh)
CC1=C/C(=C\c2ccc(Br)o2)C(=O)O1	EBV gp42 inh 51.0
Cc1cccc[n+]1C1C(c2ccc([N+](=O)[O-])cc2)C(C#N)=C(C(=C=[N-])C#N)NC1(O)C1CC1 (configuration not stated)	Bcl-xL primary 31
CCN(CC)c1nc2ccccc2nc1C(C#N)C(=O)NCCCOC (configuration not stated)	none
CC(=O)CSc1nc2cc3c(cc2cc1C#N)OCCO3	Bcl-xL primary 34, MCL1-BIM inh 42
Cc1ccc(N=Nc2c(N)[nH]n3c(=O)cc(-c4ccccc4)nc23)cc1	EBV gp42 inh 63

Compound activity from PubChem.
